# This is a sample that favours compounds with a hit; in the whole collection about 17% have one here.
# ATXN2 expr inh = ATXN2 expression inhibition; Potency, µM (series often up to 57 µM), for inactives: at the top dose activity change, negative = inhibition, actives largely listed as inhibitors; 0.72% of 360,000 active; HEK-293 ATXN2-luciferase reporter, luminescence, 24 h; also: % is scaled to controls: 0 for no effect and ±100 for the full control effect; nearly all actives have a fitted effect of over 55% in size
#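 qHTS (up to 57 uM final) was run with 24 h compound exposure of reporter cells at 37 °C. Each well was multiplexed: SteadyGlo luminescence measured ATXN2-luciferase expression after a fluorogenic Gly-Phe-AFC viability readout (25 uM final).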
# HepG2 viability = counter-screen for TGF-b inhibitors: cytotoxicity in HepG2 cells; HepG2 CAGA-GFP viability, ATP luminescence, 18 h; Potency, µM (highest dose often 46.1 µM), inactives show top-dose activity change, negative = cytotoxicity, most hits filed as cytotoxic; 0.76% of 410,000 active; AID 588856
#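 CellTiter-Glo luminescence gave cytotoxicity after 18 hours at 37 degrees C. The cells were HepG2 CAGA-GFP in 1% FBS DMEM, stimulated with 500 pg/mL TGF-beta after compound addition. %Activity was normalised to no-cell wells (complete cell-killing) and DMSO (no toxicity), and curves were fitted and classified.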
# ATXN viability = cell viability loss in ATXN counter-screen; S2 cells (HEK-293 line with an ATXN2-luciferase reporter) viability, CellTiter-Fluor protease fluorescence, 24 h; Potency, µM (series often up to 56.7 µM), actives largely listed as cytotoxic; 0.49% of 400,000 active; also: nearly all actives have a fitted effect of over 40% in size
# TGFb inhibitor = blocks TGF-b signaling; HepG2 CAGA-GFP TGF-b/SMAD3 reporter, GFP fluorescence, 18 h; TGF-beta stimulated, 500 pg/mL final; Potency, µM (titrated, usually from 46.1 µM), without a hit: at the top dose activity, negative = inhibition, hits mostly inhibitors; 1.2% of 410,000 active; AID 588855; also: % is scaled to controls: 0 for no effect and ±100 for the full control effect; nearly all actives have a fitted effect of over 65% in size
#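 Per well, imaged GFP fluorescence of HEPG2 CAGA-GFP cells gives the signal; cells get compound, then TGF-beta (500 pg/mL final), 18 h at 37 degrees C; %Activity versus -TGF-beta and +DMSO controls.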
# TDP1 cell noCPT = qHTS for Inhibitors of human tyrosyl-DNA phosphodiesterase 1 (TDP1): qHTS in cells in absence of CPT | DT40 Tdp1-/- hTDP1 cells, no CPT, ATP luminescence, 48 h | Potency, µM (doses to about 46.2 µM), without a hit: top-dose activity change, negative = growth inhibition, usual class: inhibitors | 15% of 420,000 active | AID 686978, 2013; also: % is scaled to controls: 0 for no effect and ±100 for the full control effect; nearly all actives have a fitted effect of over 55% in size
#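 Luminescent ATP content (CellTiter-Glo) served as the growth readout. Knockout chicken DT40 cells expressing human TDP1 were exposed to compounds without camptothecin for a minimum 48 hr at 37 °C.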
# DT40 TDP1 CPT = DT40-hTDP1 cell growth loss with CPT; 12% of 420,000 active; Potency, µM (highest dose often 46.2 µM), inactives show at the highest dose activity change, negative = growth inhibition, usual class: inhibitors; AID 686979; chicken DT40 Tdp1-/-;hTDP1 cells + 20 nM CPT, ATP luminescence, 48 h; also: % is scaled to controls: 0 for no effect and ±100 for the full control effect; nearly all actives have a fitted effect of over 55% in size
#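 Chicken DT40 Tdp1-/- cells stably complemented with human TDP1 were seeded at 400 cells/well in medium containing 20 nM camptothecin, exposed to pin-transferred compounds, and grown at 37 °C for at least 48 hr. Viability was read as ATP luminescence.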
# The depositor's hits bear a star; i = inactive; ? = inconclusive; · = no result shown. Calls follow the shape of the dose curve; as a rule, active = well fitted curve in the direction sought with a large enough effect; inconclusive = small, poorly fitted or top-dose-only effect, or another doubt; inactive = no such curve, though single readings can be large; an effect the other way counts as inactive or inconclusive. Potency is read from the fitted curve at half-maximal effect.
SMILES,ATXN2 expr inh,HepG2 viability,ATXN viability,TGFb inhibitor,TDP1 cell noCPT,DT40 TDP1 CPT
CC(=O)c1ccc(OC(=O)COc2ccccc2)cc1,-3%,8%,i,4%,22%,4%
CC(C)C(=O)NC(C)C(c1cccs1)N1CCN(c2ccccc2)CC1 (configuration not stated),-15%,3%,i,-2%,21µM*,?
COc1cc(Nc2ncc3c(n2)CCN(Cc2cc(Br)cs2)C3)cc(OC)c1,-22%,-30%,i,?,23µM*,16µM*
Cc1ccc(CNC(=O)CCSCc2ccccc2C)cc1,25%,-7%,i,0%,17%,-12%
COC(=O)c1ccccc1NC(=O)c1cc[n+](C)cc1,1%,5.6µM*,i,0%,-10%,-8%
CCc1nc2c(OCc3cccc(Cl)c3)cccn2c1N(C)C(=O)C(C)C,-24%,-49%,i,-6%,18µM*,16µM*
Cc1cccc(-c2nnc(C3CCN(S(=O)(=O)c4cccc(Cl)c4)CC3)o2)c1,1.6µM*,-38%,1.4µM*,?,2.9µM*,3.7µM*
Clc1ccccc1-c1nnc2sc(-c3ccncc3)nn12,3%,-23%,i,2%,-18%,?
COc1ccc(N2CCN(S(=O)(=O)c3ccc(OC)c(C(=O)N4CCCCC4)c3)CC2)cc1,-15%,-1%,i,-4%,?,?
CC(NC(=O)c1ccc(N)cc1)c1ccccc1 (configuration not stated),2%,-3%,i,-3%,3%,6%
CCC(CC)C(=O)c1c[nH]c(C(=O)NN)c1,-17%,-2%,i,-8%,7%,-8%
CCOc1ccc(NC(=O)COC(=O)c2ccccc2OCc2ccccc2Br)cc1,·,·,·,·,-8%,4%
COc1cccc(CN(C)C(=O)c2ccc(NC(=O)CC3SC(N4CCCCC4)=NC3=O)cc2)c1OC (configuration not stated),1%,-24%,i,-3%,-4%,-9%
CCCN(CCC)S(=O)(=O)c1ccc(C(=O)Nc2ccc(S(=O)(=O)Nc3nnc(CC)s3)cc2)cc1,-1%,9%,i,-28%,?,-21%
CSc1ncccc1C(=O)NCC1Cc2cc(F)cc(-c3cncnc3)c2O1 (configuration not stated),·,·,i,·,-8%,7%
O=C(CCc1ccc(S(=O)(=O)NCc2ccccc2)cc1)N1CCN(Cc2ccc3c(c2)OCO3)CC1,-10%,-29%,i,14%,?,32µM*
O=C(c1ccccc1)N1CCN(c2ccc(NCc3ccc4c(c3)OCO4)cc2)CC1,-33%,-28%,?,?,18µM*,15µM*
C[C@H](NC(=O)c1nc[nH]c1C(=O)N[C@@H](CCCCNC(=O)OC(C)(C)C)C(=O)OC(C)(C)C)c1ccccc1,?,-4%,?,?,23µM*,?
Cc1cccc(N=C2NC(=O)/C(=C/c3cccnc3)S2)c1C,·,-2%,i,-2%,-27%,?
Cc1ccc(SCCCCN2C(=O)NC(C)(C)C2=O)cc1,38%,-13%,i,-1%,-27%,-19%
CN(C)CCCNC(=O)CC1C[C@H](C(=O)N2CCOCC2)[C@@]2(CCC3CCCC3)c3[nH]c4ccccc4c3CCN2C1=O (some centres not stated),-6%,-22%,i,-8%,-16%,-17%
O=C(Nc1cccc(S(=O)(=O)N2CCCCCC2)c1)c1ccc2ccccc2n1,36%,56%,?,7%,18µM*,?
Cc1ccc2cccc(NS(=O)(=O)c3ccccc3)c2n1,-17%,-5%,·,?,21µM*,?
CCN1CCN(S(=O)(=O)c2ccc(OC)c(Br)c2)CC1,-8%,-45%,i,-7%,?,-9%
O=C(NCCc1ccccc1)c1[nH]c(C(F)(F)F)nc1-c1ccccc1,8%,1%,i,-14%,?,-24%
SMILES,ATXN2 expr inh,HepG2 viability,ATXN viability,TGFb inhibitor,TDP1 cell noCPT,DT40 TDP1 CPT
O=C(N/N=C/c1ccc(N2CCOCC2)cc1)c1ccncc1,-10%,0%,i,2%,-23%,-21%
COc1ccc(Nc2oc(COc3ccccc3OC)nc2C#N)cc1,10µM*,-2%,i,-15%,-22%,-27%
CCCC(c1nnnn1Cc1ccccc1)N1CCN(c2ccccc2OC)CC1 (configuration not stated),-7%,-12%,i,8%,?,?
CC1=C(C(=O)N2CCOCC2)CC(CC(=O)NCc2cccc3ccccc23)C(=O)N1Cc1ccccc1 (configuration not stated),0%,14%,i,17%,?,?
CCC(CC)C(=O)Nc1ccc2nc(SCC(=O)N3CCOCC3)sc2c1,·,-2%,·,0%,?,?
Cc1nn(-c2ccccc2)c(N2CCCC2)c1/C=N/NC(=O)c1cccc(S(=O)(=O)Nc2ccc(Cl)cc2)c1,-10%,-16%,i,5%,?,?
Cc1cc(C)c2c(=O)nc(SCc3ccccc3C)n(C3CC3)c2n1,·,-7%,·,-2%,-16%,-22%
COc1cc(NC(=O)CNC(=O)Cn2c(C)cc3ccccc3c2=O)cc(OC)c1OC,1%,-3%,i,23%,15µM*,13µM*
CCOc1cc(/C=N/NC(=O)c2ccc(CN3CCOCC3)cc2)ccc1OCc1ccccc1,?,-6%,i,-5%,18µM*,?
Fc1cccc(CN2CCN(c3nc4nonc4nc3NC3CC3)CC2)c1,·,-7%,i,3%,23µM*,-26%
Cc1c(N)cccc1-c1nc2ccccc2[nH]1,19%,-17%,i,3%,-16%,-18%
Cn1c(=O)c2c(nc(NCC(O)CO)n2CCc2ccccc2)n(C)c1=O (configuration not stated),3%,0%,i,7%,?,-23%
CCC(=O)N1Cc2cc(C(=O)NCCOC)nc(-c3cccc(-c4ccc(C#N)cc4)c3)c2[C@H]1CCO,2%,·,i,·,?,-18%
Clc1ccc(CCNc2nc3ccccc3c3nc(-c4ccccc4)nn23)cc1,13%,-2%,i,-5%,12µM*,?
Cc1ccc2nc(-c3cccc(SC4CCCCC4)c3)c(NC3CCCCC3)n2c1,-5%,-18%,i,-13%,16µM*,21µM*

# Source: PubChem
